Test results published in the supplement of paper PMC3414501.
Structures can show the parent of a compound that is named as a salt. Values without a mark were called inactive. Cut-off read from the data, not from the text of the source: active = 2 or more and inactive = the rest.

tested on: S. cerevisiae AD1-9 (efflux-pump deficient), vegetative growth in YPD; assay: growth sensitivity score (doubling time z-score vs DMSO controls); higher = slower growth, strongly negative scores also mark growth inhibition (complete suppression), active = hit call of the paper
How it was run: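 Optical density of Saccharomyces cerevisiae cultures in microtiter plates was followed every 15 min for 24 hours after seeding at an OD600 of 0.065. Eight solvent-only wells were run per experiment. Growth sensitivity scores were found by subtracting the solvent-only mean from the compound mean and dividing by the solvent-only standard deviation.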

SMILES | growth sensitivity score
CN1[C@@H](CC(=O)c2ccccc2)CCC[C@H]1C[C@H](O)c1ccccc1 [Lobeline hydrochloride] (stock concentration (mM, diluted 1:100): 10) | -1.96
Cc1sc(N)c(C(=O)c2cccc(C(F)(F)F)c2)c1C (stock concentration (mM, diluted 1:100): 10) | 143 (active)
CN(C)CCC(c1ccc(Cl)cc1)c1ccccn1 (stereo not drawn) [Chlorpheniramine] (stock concentration (mM, diluted 1:100): 10) | -0.6
CCCc1nc2c(C)cc(-c3nc4ccccc4n3C)cc2n1Cc1ccc(-c2ccccc2C(=O)O)cc1 [Telmisartan] (stock concentration (mM, diluted 1:100): 10) | 43.7 (active)
CCC(C)n1ncn(-c2ccc(N3CCN(c4ccc(OCC5COC(Cn6cncn6)(c6ccc(Cl)cc6Cl)O5)cc4)CC3)cc2)c1=O (stereo not drawn) [Itraconazole] (stock concentration (mM, diluted 1:100): 10.1) | 21.4 (active)
CN1CCC(=C2c3ccccc3CC(=O)c3sccc32)CC1 [Ketotifen fumarate] (stock concentration (mM, diluted 1:100): 8.9) | -0.77
CC(COc1ccccc1Cc1ccccc1)N1CCCCC1 (stereo not drawn) [Benproperine phosphate] (stock concentration (mM, diluted 1:100): 10) | 3.29 (active)
CCOC(=O)[C@H](CCc1ccccc1)N[C@H]1CCc2ccccc2N(CC(=O)O)C1=O [Benazepril hydrochloride] (stock concentration (mM, diluted 1:100): 9.2) | 1.33
